Cardio protect: cardioprotection against H2O2-induced cell death, primary screen, uHTS, H9c2 cells, ATPLite luminescence | H9c2 cardiomyocytes, H2O2 injury protection, 2 h | 360,000 compounds, 0.63% hits | protection from H2O2 cell death, % at 20 µM | AID 588492, 2011;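 active = compounds giving at least 50% protection of heart cells from peroxide-induced death in the single-dose screen, raw or plate-pattern-corrected value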;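 note: 0% = DMSO wells with peroxide and 100% = DMSO wells without peroxide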
PP1 inh: PP1-alpha phosphatase inhibitors, primary screen, counter-screen for PP5 inhibitor project, biochemical, fluorescence, OMFP substrate, single point; 320,000 compounds, 0.9% hits; inhibition, % at 6.7 µM; purified PP1alpha;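 active = inhibition above the mean inhibition of all tested compounds plus 3 SD, computed separately for each screening campaign, cut at about 15% in these data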
ATG4B inhibitor: ATG4B protease inhibitors, primary screen, biochemical, fluorescence, uHTS | 340,000 compounds, 0.51% hits | inhibition, % at 8.33 µM | AID 504462, 2011 | ATG4B cleavage of LC3-PLA2, NBD-HPC fluorescence, 1 h; in the data active = inhibition above about 40%
PP5 inh: PP5 phosphatase inhibitors, primary screen, biochemical, fluorescence | purified PP5c, OMFP substrate fluorescence | inhibition, % at 6.7 µM | 320,000 compounds, 0.18% hits;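 active = inhibition above the campaign's mean inhibition across all tested compounds plus 3 SD, cut at about 9.5% in these data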;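 note: 0% = DMSO only and 100% = 100 µM cantharidin control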
ATG4B confirm: ATG4B protease inhibitors, retest, confirmation, biochemical, fluorescence, single concentration | shares compounds with ATG4B inhibitor | ATG4B protease fluorescent substrate cleavage assay | inhibition, % at 8.33 µM | 320 compounds, 92% hits | AID 504757, 2011; in the data active = inhibition above about 39%
PLA2 ctr: PLA2 enzyme inhibition, counter-screen for ATG4B inhibitor project, biochemical, single concentration, uHTS hits | inhibition, % at 8.33 µM | purified PLA2, NBD-C6-HPC fluorescence, 45 min | 1,600 compounds, 66% hits | AID 588402, 2011 | shares compounds with ATG4B inhibitor; in the data active = inhibition above about 50%
Target sequence (P04054 whole entry, looked up): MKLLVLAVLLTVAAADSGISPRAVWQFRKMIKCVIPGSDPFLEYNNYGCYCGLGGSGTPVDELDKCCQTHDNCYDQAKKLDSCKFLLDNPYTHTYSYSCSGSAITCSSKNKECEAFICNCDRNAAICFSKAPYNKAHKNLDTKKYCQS
* marks the source's active call; other numbers are inactive results; · = no result shown. An excerpt weighted towards active compounds, which were near 1.9% of everything screened.

SMILES	Cardio protect	PP1 inh	ATG4B inhibitor	PP5 inh	PLA2 ctr	others
[N-]=[N+]=NCCN1CCC(O)CCC1=O (stereo not given)	-2	-1	-6	0	·
CCc1ccccc1NC(=O)CNC1CCCCC1	3	1	3	2	·
CCC1(c2cccc(O)c2)CCCCN(C)C1 (stereo not given)	2	0	1	1	·
O=c1[nH]c(=S)n(-c2ccccc2F)c(O)c1C=NCCN1CCNCC1	1	0	0	1	·
O=c1c2ccccc2nc(/C=C/c2ccc(O)cc2)n1-c1cccc(O)c1	39	-1	-3	1	·
Cc1ccc(Cn2cc(C=O)c(-c3ccc(C)cc3)n2)cc1	-6	2	63*	3	60*
CCOc1ccc(-n2c(-c3cccs3)nc3ccccc3c2=O)cc1	0	-1	49*	1	52*
COC(=O)C1=C(c2ccc(F)cc2OCc2ccccc2)C[C@@H]2CC[C@H]1N2C(=O)NCCOc1ccccc1Cl	0	4	4	2	·
C=CCN1CCc2cccc3c2[C@H]1Cc1ccc(O)c(O)c1-3	45	5	0	2	·
CCn1nc(/C=C/c2ccccc2)nc2c(=O)n(C)c(=O)nc1-2	-20	·	87*	·	9	ATG4B confirm=24
O=c1c2ccccc2nc(SCC2CCCCO2)n1-c1ccccc1 (stereo not given)	0	3	50*	1	38
CCCCOc1nc2ccccc2c(=O)n1-c1ccccc1	-2	-1	41*	1	49
CC[C@H](C)/C=C(C)/C=C/C1=CC2=C(Cl)C(=O)[C@](C)(OC(C)=O)C(=O)C2=CO1	0	·	55*	·	71*
Cc1cccc(-n2c(-c3cccs3)nc3ccccc3c2=O)c1	5	8	49*	3	46	ATG4B confirm=58*
COC(=O)C1=C(c2ccc(F)cc2OCc2ccccc2)C[C@@H]2CC[C@H]1N2C(=O)NCc1ccccc1Cl	4	14	43*	3	62*
COCCNC(=O)CN1C(=O)CN=C(c2ccccc2)c2ccccc21	3	-1	3	-2	·
Cc1cc(OCC(=O)NCC(O)c2ccccc2)c2c3c(c(=O)oc2c1)CCCC3 (stereo not given)	23	-3	52*	0	55*
Cc1cc(OC(C)C(=O)NCC(O)c2ccccc2)c2c3c(c(=O)oc2c1)CCCC3 (stereo not given)	1	0	31	1	·
CN1C(=O)C(=Cc2ccccc2OCc2ccccc2Cl)C(=O)N(C)C1=O	-2	3	50*	4	52*
CCCCn1nnnc1C(CCc1ccccc1)N1CCC(n2c(=O)[nH]c3ccccc32)CC1 (stereo not given)	31	·	·	·	·
ClCCN(CCCl)c1ccc(C2=NCCc3ccccc32)cc1	-1	·	40*	·	57*
Nc1nonc1C(=O)N/N=C/c1ccc([N+](=O)[O-])o1	1	2	6	3	·
CN(CC(=O)Nc1ccccc1-c1ccccc1)C1CCCCC1	-24	3	73*	4	79*
CC(=O)OC1CC[C@]2(C#N)[C@H]3CC[C@]4(C)[C@H](C5C=CC(=O)O5)CCC4(O)C3CCC2(O)C1 (stereo not given in full)	-1	-3	3	-2	·
